# Reference: PubChem BioAssay AID1159580 (chemical genetic matrix, 2015)
# About 2,000 (36%) of roughly 5,500 compounds were called active. About 18% were inconclusive and are not listed. The list shows a part of the results. Values without a mark were called inactive. Rule as the data show it: active = normalized growth mostly below about 0.91 (no sharp cut-off); inconclusive = no clear call, values can overlap the other calls; inactive = mostly above about 0.92.
# Assay: chemical genetic growth profiling, strain panel (AID 1159580);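 also: tested at 20 µM; growth read once vehicle control cultures reached saturation at 30 °C; 1 = growth at the plate median or of vehicle wells; lower values mean less growth of the strain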
# Conditions: S. cerevisiae deletion strains, growth OD
# [1] = locus YHR030C, strain SLT2, active compounds read low
# [2] = locus YHR079C, strain IRE1, active compounds read low
# [3] = locus YJL095W, strain BCK1, active compounds read low
# [4] = locus YJR066W, strain TOR1, active compounds read low
# [5] = locus YLR113W, strain HOG1, active compounds read low
# [6] = locus YNL183C, strain NPR1, active compounds read low
# [7] = locus YOR231W, strain MKK1, active compounds read low
# [8] = locus YPL256C, strain CLN2, active compounds read low
compound,measurement,setting,value
CCN(CC)C(=O)c1ccc(O)c(OC)c1,normalized growth,"locus YAL013W, strain DEP1, active compounds read low",1.01
same,normalized growth,"locus YAL040C, strain CLN3, active compounds read low",1.05
same,normalized growth,"locus YCL061C, strain MRC1 (second series), active compounds read low",1
same,normalized growth,"locus YDR363W, strain ESC2, active compounds read low",1.01
same,normalized growth,"locus YER002W, strain NOP16, active compounds read low",1.03
same,normalized growth,[1],0.964
same,normalized growth,[2],0.997
same,normalized growth,[3],1
same,normalized growth,[4],0.957
same,normalized growth,[5],0.99
same,normalized growth,"locus YNL175C, strain NOP13, active compounds read low",1.01
same,normalized growth,[6],0.938
same,normalized growth,"locus YNL197C, strain WHI3, active compounds read low",0.999
same,normalized growth,"locus YNL224C, strain SQS1, active compounds read low",1.01
same,normalized growth,"locus YNL322C, strain KRE1, active compounds read low",1.03
same,normalized growth,"locus YOR083W, strain WHI5 (second series), active compounds read low",1.01
same,normalized growth,[7],0.985
same,normalized growth,[8],0.975
CCOc1ccc(C(=O)c2ccc(OC)c(O)c2O)cc1,normalized growth,"locus YAL021C, strain ccr4, active compounds read low",0.958
same,normalized growth,"locus YAL026C, strain drs2, active compounds read low",0.966
same,normalized growth,"locus YAL030W, strain snc1, active compounds read low",1.02
same,normalized growth,"locus YBL061C, strain skt5, active compounds read low",0.994
same,normalized growth,"locus YBR009C, strain hhf1, active compounds read low",0.962
same,normalized growth,"locus YBR023C, strain chs3, active compounds read low",0.977
same,normalized growth,"locus YBR171W, strain sec66, active compounds read low",1.02
same,normalized growth,"locus YBR231C, strain swc5, active compounds read low",0.939
same,normalized growth,"locus YBR279W, strain paf1, active compounds read low",0.973
same,normalized growth,"locus YCL011C, strain gbp2, active compounds read low",0.991
same,normalized growth,"locus YCL016C, strain dcc1, active compounds read low",0.973
same,normalized growth,"locus YCL061C, strain MRC1, active compounds read low",0.993
same,normalized growth,"locus YCL069W, strain vba3, active compounds read low",1.01
same,normalized growth,"locus YCR088W, strain abp1, active compounds read low",1.02
same,normalized growth,"locus YDL005C, strain med2, active compounds read low",1.05
same,normalized growth,"locus YDL040C, strain nat1, active compounds read low",1.01
same,normalized growth,"locus YDR001C, strain nth1, active compounds read low",1.03
same,normalized growth,"locus YDR069C, strain doa4, active compounds read low",0.974
same,normalized growth,"locus YDR137W, strain rgp1, active compounds read low",0.913
same,normalized growth,"locus YDR159W, strain sac3, active compounds read low",1.05
same,normalized growth,"locus YDR195W, strain ref2",1.15 [resistant] (active)
same,normalized growth,"locus YDR297W, strain sur2, active compounds read low",1.01
same,normalized growth,"locus YDR334W, strain swr1, active compounds read low",1.02
same,normalized growth,"locus YDR335W, strain msn5, active compounds read low",0.993
same,normalized growth,"locus YDR392W, strain spt3, active compounds read low",0.795
same,normalized growth,"locus YEL003W, strain gim4, active compounds read low",0.964
same,normalized growth,"locus YEL037C, strain rad23, active compounds read low",1.01
same,normalized growth,"locus YEL061C, strain CIN8 (second series), active compounds read low",1.02
same,normalized growth,"locus YER015W, strain faa2, active compounds read low",0.934
same,normalized growth,"locus YER016W, strain bim1, active compounds read low",1.01
same,normalized growth,"locus YER111C, strain swi4, active compounds read low",1.03
same,normalized growth,"locus YER155C, strain BEM2 (second series), active compounds read low",0.842 (active)
same,normalized growth,"locus YFR010W, strain ubp6, active compounds read low",1.01
same,normalized growth,"locus YGL167C, strain pmr1, active compounds read low",0.997
same,normalized growth,"locus YGL173C, strain kem1, active compounds read low",0.999
same,normalized growth,"locus YGL227W, strain vid30, active compounds read low",1.03
same,normalized growth,"locus YGL240W, strain doc1, active compounds read low",0.982
same,normalized growth,"locus YGL253W, strain hxk2, active compounds read low",1
same,normalized growth,"locus YHR013C, strain ard1, active compounds read low",0.961
same,normalized growth,"locus YHR027C, strain rpn1, active compounds read low",1.01
same,normalized growth,[1],0.892
same,normalized growth,[2],0.913
same,normalized growth,"locus YHR142W, strain chs7, active compounds read low",0.963
same,normalized growth,"locus YJL092W, strain hpr5, active compounds read low",1.02
same,normalized growth,"locus YJL095W, strain BCK1 (second series), active compounds read low",0.987
same,normalized growth,[3],0.923
same,normalized growth,"locus YJL115W, strain asf1, active compounds read low",1.04
same,normalized growth,"locus YJL129C, strain trk1, active compounds read low",1.04
same,normalized growth,"locus YJL154C, strain vps35, active compounds read low",1.03
same,normalized growth,"locus YJL164C, strain tpk1, active compounds read low",0.964
same,normalized growth,"locus YJL166W, strain qcr8, active compounds read low",0.959
same,normalized growth,"locus YJL187C, strain SWE1, active compounds read low",1
same,normalized growth,[4],0.826
same,normalized growth,"locus YKL160W, strain elf1, active compounds read low",0.951
same,normalized growth,"locus YKR026C, strain gcn3, active compounds read low",1.03
same,normalized growth,"locus YKR091W, strain srl3, active compounds read low",1.02
same,normalized growth,"locus YLL001W, strain dnm1, active compounds read low",0.981
same,normalized growth,"locus YLL026W, active compounds read low",1.03
same,normalized growth,"locus YLL041C, strain sdh2, active compounds read low",1.01
same,normalized growth,"locus YLR027C, strain aat2, active compounds read low",0.986
same,normalized growth,[5],0.953
same,normalized growth,"locus YLR221C, strain rsa3, active compounds read low",0.977
same,normalized growth,"locus YLR258W, strain gsy2, active compounds read low",1
same,normalized growth,"locus YLR262C, strain YPT6 (second series), active compounds read low",0.875
same,normalized growth,"locus YLR320W, strain mms22, active compounds read low",0.949
same,normalized growth,"locus YLR342W, strain FKS1, active compounds read low",0.958
same,normalized growth,"locus YLR357W, strain rsc2, active compounds read low",0.949
same,normalized growth,"locus YLR370C, strain arc18, active compounds read low",1.02
same,normalized growth,"locus YLR384C, strain iki3, active compounds read low",1.02
same,normalized growth,"locus YML120C, strain ndi1, active compounds read low",0.997
same,normalized growth,"locus YMR058W, strain fet3, active compounds read low",0.818 (active)
same,normalized growth,"locus YMR125W, strain sto1, active compounds read low",1.02
same,normalized growth,"locus YMR129W, active compounds read low",1.01
same,normalized growth,"locus YMR205C, strain PFK2, active compounds read low",1.01
same,normalized growth,"locus YMR231W, strain pep5, active compounds read low",0.992
same,normalized growth,"locus YNL071W, strain lat1, active compounds read low",0.972
same,normalized growth,[6],0.866
same,normalized growth,"locus YNL209W, strain ssb2, active compounds read low",0.909 (active)
same,normalized growth,"locus YNL248C, strain rpa49, active compounds read low",1.03
same,normalized growth,"locus YNL322C, strain KRE1 (second series), active compounds read low",1.03
same,normalized growth,"locus YNR049C, strain mso1, active compounds read low",1.06
same,normalized growth,"locus YOR001W, strain rrp6, active compounds read low",0.996
same,normalized growth,"locus YOR070C, strain gyp1, active compounds read low",0.989
same,normalized growth,"locus YOR080W, strain dia2, active compounds read low",1.04
same,normalized growth,"locus YOR083W, strain WHI5, active compounds read low",0.953
same,normalized growth,"locus YOR106W, strain vam3, active compounds read low",0.892
same,normalized growth,[7],0.94
same,normalized growth,"locus YOR265W, strain rbl2, active compounds read low",1.01
same,normalized growth,"locus YOR270C, strain vph1, active compounds read low",0.918
same,normalized growth,"locus YOR290C, strain snf2, active compounds read low",0.955
same,normalized growth,"locus YPL051W, strain arl3, active compounds read low",0.878 (active)
same,normalized growth,"locus YPL078C, strain atp4, active compounds read low",0.957
same,normalized growth,"locus YPL106C, strain sse1, active compounds read low",0.957
same,normalized growth,"locus YPL240C, strain hsp82, active compounds read low",1.01
same,normalized growth,[8],0.954
